AC50 and outcome data for four compounds are collected here from PubChem BioAssay (EPA / NIEHS).

Molecules are shown by their SMILES. Several values for one entry are separate records, joined by “and”; a condition that tells them apart may be missing. Identical values can stand only once. Some compounds were tested as several samples or in several runs, with calls that do not always agree. Activity calls are given as the source filed them. The calls were made as follows: active = hit-call score of the fitted dose curve at least 0.9, where 1 is the maximum; inactive = score below 0.9.

A short description of assay [1]: ATG_ISRE_CIS: Attagene CIS-FACTORIAL HepG2 Assay for human Interferon Regulatory Factor 1 (IRF1) binding to an Interferon-Stimulated Response Element (ISRE) (AID 2282948). To be noted: HepG2 ISRE cis-reporter (Attagene), mRNA transcription readout; actives raise or lower the signal. The essentials: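 Endogenous transcription factor activity read as reporter transcript abundance via RT-PCR and capillary electrophoresis. HepG2 cells transiently transfected, 24 h chemical exposure. Gain or loss fitted against DMSO baseline.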

Assay [2] can be described thus: ATG_M_32_CIS: Attagene CIS-FACTORIAL HepG2 Assay for M32 Transcription Factor (Internal Marker) (AID 2282949).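 Also: background control marker of the multiplexed CIS panel rather than a real target.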 The settings on record: HepG2 Attagene cis-factorial M32 reporter, mRNA; actives raise or lower the signal. The essentials:
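HepG2 transfectants (cis-regulated reporter transcription units) dosed 24 h. Reporter mRNA by RT-PCR plus CE, analysed as gain or loss relative to DMSO.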

The nature of assay [3]: ATG_M_06_CIS: Attagene CIS-FACTORIAL HepG2 Assay for M06 Transcription Factor (Internal Marker) (AID 2282950). The settings on record: HepG2 Attagene CIS-FACTORIAL M06 internal marker reporter; actives raise or lower the signal. The essentials: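 Steps: transfect HepG2 with multiplexed cis-element reporter constructs; dose chemical 24 h; extract RNA with DNase treatment; reverse-transcribe, PCR-amplify, 6-FAM label, HpaI digest; separate fragments by capillary electrophoresis. Activity fitted both directions versus DMSO.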

For assay [4], the target named is Hypoxia-inducible factor 1-alpha (Homo sapiens) (UniProt Q16665). Briefly: ATG_HIF1a_CIS: Attagene CIS-FACTORIAL HepG2 Assay for human Hypoxia Inducible Factor 1 (HIF1A) (AID 2282951). The settings on record: HepG2 Attagene cis-factorial HIF1a reporter transcription; actives raise or lower the signal. In short, it runs like this: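 Transient MRTU transfection of human HepG2 liver cells, 24 h compound treatment, then total RNA isolation, oligo(dT) reverse transcription, PCR amplification, fluorescent labelling and capillary electrophoresis of reporter fragments. Gain or loss relative to DMSO.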
Hypoxia-inducible factor 1-alpha (Homo sapiens), sequence (Q16665 whole entry, looked up, the tested form may be a part): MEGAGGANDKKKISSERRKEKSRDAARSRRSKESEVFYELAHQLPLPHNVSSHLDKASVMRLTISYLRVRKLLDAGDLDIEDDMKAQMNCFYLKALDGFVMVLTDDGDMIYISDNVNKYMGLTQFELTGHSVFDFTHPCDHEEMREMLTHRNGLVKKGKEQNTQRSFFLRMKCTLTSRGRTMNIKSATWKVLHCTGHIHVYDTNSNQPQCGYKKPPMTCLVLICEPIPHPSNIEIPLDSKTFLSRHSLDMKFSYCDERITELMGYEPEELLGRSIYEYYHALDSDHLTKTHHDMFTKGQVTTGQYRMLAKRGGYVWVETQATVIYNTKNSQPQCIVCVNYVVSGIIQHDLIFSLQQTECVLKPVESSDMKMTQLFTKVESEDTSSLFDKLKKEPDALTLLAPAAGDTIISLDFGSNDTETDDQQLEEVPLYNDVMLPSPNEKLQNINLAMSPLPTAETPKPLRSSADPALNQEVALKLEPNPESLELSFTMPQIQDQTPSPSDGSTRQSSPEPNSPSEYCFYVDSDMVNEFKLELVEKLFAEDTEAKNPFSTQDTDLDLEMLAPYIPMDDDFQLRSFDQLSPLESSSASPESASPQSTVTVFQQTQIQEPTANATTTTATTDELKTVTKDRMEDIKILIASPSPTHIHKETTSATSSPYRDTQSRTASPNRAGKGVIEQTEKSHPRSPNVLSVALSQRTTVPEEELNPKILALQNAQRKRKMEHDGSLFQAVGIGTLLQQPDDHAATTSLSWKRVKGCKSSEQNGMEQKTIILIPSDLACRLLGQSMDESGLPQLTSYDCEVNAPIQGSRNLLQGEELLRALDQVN

A short description of assay [5]: ATG_PBREM_CIS: Attagene CIS-FACTORIAL HepG2 Assay for human Phenobarbital-responsive Enhancer Module (PBREM) (AID 2282955). To be noted: HepG2 PBREM cis-reporter, Attagene multiplexed transcription; actives raise or lower the signal. In short, it runs like this:
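Endogenous transcription factors in human liver HepG2 cells drive a PBREM cis-element reporter, whose transcript level after 24 h treatment is quantified by RT-PCR with capillary electrophoresis; activity fitted in both directions against DMSO.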

Assay [6] can be described thus: ATG_PXRE_CIS: Attagene CIS-FACTORIAL HepG2 Assay for human Pregnane X Receptor Element (PXRE) (AID 2282957). To be noted: HepG2 Attagene CIS-FACTORIAL PXRE reporter, mRNA; actives raise or lower the signal. The essentials:
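Fluorescent capillary electrophoresis of amplified reporter cDNA gave the signal, collected 24 h after dosing HepG2 cells that held transfected cis-element reporter constructs.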

A short description of assay [7]: ATG_RORE_CIS: Attagene CIS-FACTORIAL HepG2 Assay for human RAR-related Orphan Receptor Element (RORE) (AID 2282959). The settings on record: HepG2 Attagene cis-factorial RORE reporter, mRNA; actives raise or lower the signal. In short, it runs like this: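 Transient MRTU transfection of human HepG2 liver cells (FuGene 6); 24 h compound exposure; TriZol RNA, oligo(dT) RT, PCR, FAM labeling, HpaI cut, CE fragment analysis. DMSO = negative control/baseline.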

A short description of assay [8]: ATG_Sox_CIS: Attagene CIS-FACTORIAL HepG2 Assay for human SRY-box transcription factor (SOX) (AID 2282960). To be noted: HepG2 Attagene cis-factorial SOX reporter, mRNA; actives raise or lower the signal. The essentials: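 Endogenous factor activity in human liver HepG2 cells carrying transfected cis-regulated reporter units. RNA taken 24 h post-dose, reverse-transcribed, PCR-amplified and sized by capillary electrophoresis. Gain or loss of signal fitted relative to DMSO.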

In assay [9] the target is Transcription factor Sp1 (Homo sapiens) (UniProt P08047). Briefly: ATG_Sp1_CIS: Attagene CIS-FACTORIAL HepG2 Assay for human Specificity Protein 1 (Sp1) (AID 2282961). The settings on record: HepG2 Sp1 cis-reporter transcription, actives raise or lower the signal. In short, it runs like this:
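Transient MRTU-transfected HepG2, 24 h compound exposure. Total RNA → oligo(dT) RT → PCR of reporter → 6-FAM primer extension → HpaI digest → CE. Endpoint fitted both directions vs DMSO.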

The nature of assay [10]: ATG_SREBP_CIS: Attagene CIS-FACTORIAL HepG2 Assay for human Sterol Regulatory Element Binding (SREBP) (AID 2282962). To be noted: HepG2 Attagene cis-factorial SREBP reporter, mRNA; actives raise or lower the signal. In short, it runs like this: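 Endogenous SREBP activity read as cis-element-driven reporter transcript in transiently transfected HepG2, 24 h post-dosing; quantified via RT-PCR plus capillary electrophoresis of fluorescent fragments. Gain or loss of signal fitted relative to DMSO baseline.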

The target in assay [11] is Signal transducer and activator of transcription 3 (Homo sapiens) (UniProt P40763). Briefly: ATG_STAT3_CIS: Attagene CIS-FACTORIAL HepG2 Assay for human Signal Transducer and Activator of Transcription 3 (STAT3) (AID 2282963). The settings on record: HepG2, Attagene cis-factorial STAT3 reporter transcription; actives raise or lower the signal. The essentials:
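Readout is reporter transcript quantified by RT-PCR and capillary electrophoresis, with 6-FAM primer extension and HpaI digestion. Total RNA is taken 24 h after dosing transiently transfected HepG2 carrying cis-regulated reporter units. Bidirectional fit against DMSO.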

A short description of assay [12]: ATG_TA_CIS: Attagene CIS-FACTORIAL HepG2 Assay for human TA Basal Promoter (AID 2282964). The settings on record: HepG2 Attagene CIS-factorial TA basal promoter reporter; actives raise or lower the signal. In short, it runs like this:
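Steps: transfect HepG2 with MRTUs; dose 24 h; isolate RNA, DNase-treat, reverse-transcribe; PCR and FAM-label reporter cDNA; digest with HpaI 2h at 37 C; run capillary electrophoresis. Activity fitted both directions against DMSO.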

Assay [13] is described as follows: ATG_TCF_b_cat_CIS: Attagene CIS-FACTORIAL HepG2 Assay for human T-Cell-Factor with beta-catenin (TCF/b-cat) (AID 2282965). To be noted: HepG2 TCF/beta-catenin cis-reporter transcription, actives raise or lower the signal. The essentials: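 Endogenous transcription factor activity is captured through cis-promoter reporter constructs transiently introduced into human HepG2 liver cells. Induced reporter mRNA is measured after 24 h and fitted bidirectionally relative to DMSO.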

Assay [14] in a line: ATG_TAL_CIS: Attagene CIS-FACTORIAL HepG2 Assay for human TAL Basal Promoter (AID 2282966).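 Also: background control endpoint measuring basal TAL promoter reporter mRNA not a specific factor.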 To be noted: HepG2 Attagene cis-factorial TAL promoter reporter; actives raise or lower the signal. The essentials:
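Transiently transfected HepG2 (cis-regulated reporter units), 24 h treatment, mRNA read by fluorescent CE after RT-PCR; bidirectional fit, DMSO baseline.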

Assay [15] is described as follows: ATG_MRE_CIS: Attagene CIS-FACTORIAL HepG2 Assay for human Metal Responsive Element (MRE) (AID 2282954). To be noted: HepG2 MRE cis-reporter transcription, Attagene multiplex; actives raise or lower the signal. In short, it runs like this:
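Endogenous MRE-dependent transcription read as reporter mRNA in transiently transfected human HepG2 cells at 24 h. RNA reverse-transcribed, PCR-amplified, labelled and resolved by capillary electrophoresis; gain or loss relative to DMSO.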

A short description of assay [16]: ATG_PPRE_CIS: Attagene CIS-FACTORIAL HepG2 Assay for human Peroxisome Proliferator-activated Response Element (PPRE) (AID 2282958). The settings on record: HepG2 PPRE cis-element reporter, Attagene transcription factor profiling; actives raise or lower the signal. The essentials:
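HepG2, transient MRTU transfection (cis promoter elements, endogenous TFs). 24 h dosing. RNA → oligo(dT) RT → PCR → 6-FAM primer extension → HpaI digest → CE. Bidirectional fit vs DMSO.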

Assay [17] is described as follows: ATG_GRE_CIS: Attagene CIS-FACTORIAL HepG2 Assay for human Glucocorticoid Response Elements (GRE) (AID 2282947). To be noted: HepG2 GRE cis-reporter, Attagene multiplex mRNA; actives raise or lower the signal. The essentials:
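Reporter transcripts read by RT-PCR with capillary electrophoresis fluorescence after a 24 h chemical exposure of HepG2 cells transiently transfected with multiple cis-element reporter units. Gain or loss fitted against DMSO.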

Assay [18] addresses Heat shock factor protein 1 (Homo sapiens) (UniProt Q00613). Briefly: ATG_HSE_CIS: Attagene CIS-FACTORIAL HepG2 Assay for human Heat Shock Transcription Factor 1 (HSE) (AID 2282953). The settings on record: HepG2 HSE cis-reporter, Attagene RNA transcription; actives raise or lower the signal. The essentials:
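Cells were transfected with cis-element-driven reporter constructs, dosed for 24 h, then total RNA was reverse-transcribed and reporter cDNA amplified, FAM-labelled and digested with HpaI. Fragments were resolved by capillary electrophoresis; gain or loss was fitted against DMSO.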

The target of assay [19] is Paired box protein Pax-6 (Homo sapiens) (UniProt P26367). Briefly: ATG_Pax6_CIS: Attagene CIS-FACTORIAL HepG2 Assay for human Paired Box 6 (PAX6) (AID 2282956). The settings on record: HepG2 CIS-FACTORIAL PAX6 reporter transcription, RNA readout; actives raise or lower the signal. In short, it runs like this:
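Read-out is reporter transcript level, measured by RT-PCR with fluorescent primer extension and capillary electrophoresis after 24 h dosing of transfected HepG2 cells. Activity in either direction fitted relative to DMSO control.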

Transcription factor Sp1 (Homo sapiens), sequence (P08047 whole entry, looked up): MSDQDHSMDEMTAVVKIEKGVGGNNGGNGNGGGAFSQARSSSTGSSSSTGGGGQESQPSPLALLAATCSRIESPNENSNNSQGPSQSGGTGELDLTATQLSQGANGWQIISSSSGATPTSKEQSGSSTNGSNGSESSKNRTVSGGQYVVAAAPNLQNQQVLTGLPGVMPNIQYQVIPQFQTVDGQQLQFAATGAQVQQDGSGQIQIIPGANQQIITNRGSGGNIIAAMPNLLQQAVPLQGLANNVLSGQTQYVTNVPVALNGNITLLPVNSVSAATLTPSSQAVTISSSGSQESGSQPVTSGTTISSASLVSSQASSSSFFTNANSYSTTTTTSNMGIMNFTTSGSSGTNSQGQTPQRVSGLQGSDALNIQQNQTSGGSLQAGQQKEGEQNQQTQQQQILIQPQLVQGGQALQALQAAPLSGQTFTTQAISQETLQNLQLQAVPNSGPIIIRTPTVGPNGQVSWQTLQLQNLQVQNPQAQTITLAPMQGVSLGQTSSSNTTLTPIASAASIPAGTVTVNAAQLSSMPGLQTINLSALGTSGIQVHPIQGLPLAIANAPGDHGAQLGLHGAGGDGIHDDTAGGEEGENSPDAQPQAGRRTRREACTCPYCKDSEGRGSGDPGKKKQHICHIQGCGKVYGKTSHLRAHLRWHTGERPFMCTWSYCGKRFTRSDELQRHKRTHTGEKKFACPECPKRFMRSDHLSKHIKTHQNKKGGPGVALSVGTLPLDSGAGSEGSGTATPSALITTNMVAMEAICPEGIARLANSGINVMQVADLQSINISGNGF
Signal transducer and activator of transcription 3 (Homo sapiens), sequence (P40763 whole entry, looked up): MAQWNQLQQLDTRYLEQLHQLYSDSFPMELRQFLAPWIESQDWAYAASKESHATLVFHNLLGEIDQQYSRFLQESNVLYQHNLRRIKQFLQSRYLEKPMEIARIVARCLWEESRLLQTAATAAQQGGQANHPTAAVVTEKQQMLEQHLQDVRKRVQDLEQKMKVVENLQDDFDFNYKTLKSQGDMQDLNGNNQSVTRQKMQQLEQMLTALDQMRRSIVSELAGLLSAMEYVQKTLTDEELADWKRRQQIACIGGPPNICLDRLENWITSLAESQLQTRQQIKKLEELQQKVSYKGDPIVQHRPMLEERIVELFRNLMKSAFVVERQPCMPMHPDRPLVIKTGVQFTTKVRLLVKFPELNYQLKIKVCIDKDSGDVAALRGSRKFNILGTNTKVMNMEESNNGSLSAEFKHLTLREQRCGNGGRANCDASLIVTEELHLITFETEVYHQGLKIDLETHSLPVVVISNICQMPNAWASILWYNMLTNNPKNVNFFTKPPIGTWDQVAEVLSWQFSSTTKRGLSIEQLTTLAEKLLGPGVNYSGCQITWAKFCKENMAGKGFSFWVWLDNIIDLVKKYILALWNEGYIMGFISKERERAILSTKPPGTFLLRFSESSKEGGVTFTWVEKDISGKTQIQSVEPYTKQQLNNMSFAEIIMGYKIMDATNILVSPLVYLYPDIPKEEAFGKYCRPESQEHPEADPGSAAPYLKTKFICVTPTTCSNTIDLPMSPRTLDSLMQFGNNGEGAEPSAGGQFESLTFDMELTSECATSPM
Paired box protein Pax-6 (Homo sapiens), sequence (P26367 whole entry, looked up): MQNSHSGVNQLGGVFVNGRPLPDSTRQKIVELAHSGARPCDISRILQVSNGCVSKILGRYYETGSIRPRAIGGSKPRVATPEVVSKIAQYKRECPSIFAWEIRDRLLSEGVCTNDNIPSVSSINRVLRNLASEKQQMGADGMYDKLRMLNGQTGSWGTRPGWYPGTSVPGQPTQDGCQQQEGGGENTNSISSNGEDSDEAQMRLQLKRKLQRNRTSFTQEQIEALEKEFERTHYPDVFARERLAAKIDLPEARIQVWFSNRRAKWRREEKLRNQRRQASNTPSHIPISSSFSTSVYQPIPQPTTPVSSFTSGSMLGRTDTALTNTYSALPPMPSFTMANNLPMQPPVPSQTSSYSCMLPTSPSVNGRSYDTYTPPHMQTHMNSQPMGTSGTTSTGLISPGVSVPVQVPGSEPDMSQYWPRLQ
Heat shock factor protein 1 (Homo sapiens), sequence (Q00613 whole entry, looked up, the tested form may be a part): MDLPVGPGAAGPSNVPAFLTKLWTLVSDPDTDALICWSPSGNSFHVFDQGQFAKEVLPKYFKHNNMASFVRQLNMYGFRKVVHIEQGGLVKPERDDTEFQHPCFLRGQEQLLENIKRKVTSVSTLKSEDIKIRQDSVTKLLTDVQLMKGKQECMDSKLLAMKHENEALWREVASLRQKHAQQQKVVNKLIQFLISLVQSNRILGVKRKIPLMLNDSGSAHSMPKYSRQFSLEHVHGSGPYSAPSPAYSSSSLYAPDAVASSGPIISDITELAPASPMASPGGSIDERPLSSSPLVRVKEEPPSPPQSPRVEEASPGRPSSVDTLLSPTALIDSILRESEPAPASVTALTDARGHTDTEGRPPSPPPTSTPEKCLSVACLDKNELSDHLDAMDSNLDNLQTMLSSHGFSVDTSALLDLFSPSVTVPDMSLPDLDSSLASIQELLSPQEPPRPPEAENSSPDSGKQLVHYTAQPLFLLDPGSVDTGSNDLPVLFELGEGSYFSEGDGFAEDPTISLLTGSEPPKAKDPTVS

The term AC50 denotes the midpoint of the concentration-response curve, whichever way the signal moves. In the case of `OCc1c[nH]c2ccccc12`, the half-maximal activity concentration (AC50) in assay [1] was 27.1 µM (active) and 140 µM (active) and 32.2 µM (active); in [4], 2.91 µM (active) and 19.8 µM (active) and 1.45 µM (active); in assay [5], 5.11 µM (active) [middle of 4 runs]; in [6], 2.76 µM (active) [middle of 5 runs]; in assay [7], 2.51 µM (active) [middle of 5 runs]. Moreover, the call in assay [1], in [2], in assay [3], in [4], in assay [5] and in assay [8] was inactive. Besides, the outcome in assay [9], in assay [10], in assay [11], in assay [12], in assay [13] and in assay [14] was inactive.
As to `CCCCCCCCCCCCCCO`, the compound was called inactive in [1], in [2], in assay [3], in [4], in assay [15] and in assay [8]. The compound was classed as inactive in assay [9], in assay [12] and in [13]. Moreover, the AC50 in assay [6] was 100 µM (active); in [10], 171 µM (active); in assay [11] it was 158 µM (active); in [14] it was 100 µM (active).
On to `CCOc1ccc2[nH]cc(C(=O)NCc3ccccc3)c(=O)c2n1`, for which the compound was classed as inactive in assay [1], in assay [2], in [3], in assay [4], in assay [15] and in assay [5]. Further, the outcome in [16], in assay [7], in assay [8], in assay [9], in assay [10] and in assay [11] was inactive. Besides, the result in assay [13] and in assay [14] was inactive. In addition, the AC50 in assay [6] is 26.7 µM (active).
For `CCN(CC)C(=S)SSC(=S)N(CC)CC`, the outcome in assay [17], in assay [2], in assay [3], in assay [16], in assay [7] and in assay [11] was inactive. Further, the call in [14] was inactive. Further, the concentration at half-maximal activity (AC50) in assay [1] was 81.3 µM (active); in assay [18] it was 111 µM (active); in assay [15] it was 148 µM (active); in [5], 166 µM (active); in assay [19] it was 137 µM (active); in assay [6] it was 161 µM (active). The concentration at half-maximal activity (AC50) in assay [8] was 100 µM (active); in assay [9], 150 µM (active); in [10] it was 157 µM (active); in assay [13], 118 µM (active).
